Reference: PubChem BioAssay

These compounds were tested on Wnt5a (protein binding on small-molecule microarray) (assay: Wnt5a binders on small-molecule microarray, primary screen, biophysical, 635/667 nm fluorescence (AID 1142;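 further: fluorescence read at 667 nm with signal to noise per printed feature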)). Details: 635 nm fluorescence, higher = more signal.

SMILES	composite z-score
COC(=O)[C@@]1(Cc2ccc(OC)cc2)[C@H]2c3cc(C(=O)N4CCCC4)n(Cc4nc5ccccc5[nH]4)c3C[C@H]2CN1C(=O)c1ccccc1	0.704
COc1ccc(NC(=O)O[C@H]2[C@H](OC(=O)c3cc4ccccc4[nH]3)[C@@H](OC(=O)c3cc4ccccc4[nH]3)[C@@H](OC)O[C@@H]2CO)cc1	0.147
C=C(CCCC)C(=O)CC[C@@H](OC(C)=O)c1ccc(CO)o1	0.52
O=C1[C@H]2C=C(I)[C@H](C[C@@H]2OCCCCO)[C@@]12CO2	-0.163
COCCCNC(=O)[C@@]1(Cc2ccccc2)N=C(c2ccc(OCCCO)cc2)O[C@H]1c1ccccc1CN=[N+]=[N-]	0.419
CN(C)CCCCCCNC(=O)[C@@H]1C[C@@H]2C(=O)N3CCC[C@H]3C(=O)N2[C@@H]1c1ccc(O)cc1	0.21
COc1ccc([C@H]2C[C@H]3C(Br)=C[C@@]2(CO)C(=O)[C@]32CO2)cc1	0.0718
C=CCNC(=O)[C@@H]1[C@H]2C(=O)O[C@H](c3ccccc3)[C@H](c3ccccc3)N2[C@H](c2ccc(OCCO)cc2)[C@@]12C(=O)N(C(=O)OCCOC)c1ccc(C#CCNC(N)=O)cc12	0.372
CS(=O)(=O)CCOC(=O)C1=CC(CCCO)=CC(c2ccc(CN3CCCC3)cc2)N(Cc2cccc(OC(F)(F)F)c2)C=C1C(=O)OCCS(C)(=O)=O (stereo not given)	0.531
COCCOC(=O)N1C(=O)[C@@]2(c3cc(C#CC4(O)CCCCCC4)ccc31)[C@H](C(=O)Nc1nc3ccccc3s1)[C@H]1C(=O)O[C@H](c3ccccc3)[C@H](c3ccccc3)N1[C@@H]2c1ccc(OCCO)cc1	0.564
[N-]=[N+]=Nc1ccccc1C[C@]1(C(=O)NCC(O)CO)N=C(c2ccc(OCCCO)cc2)O[C@H]1c1ccccc1 (stereo not given in full)	-0.541
[N-]=[N+]=NCc1ccccc1C[C@@]1(C(=O)NCC(O)CO)N=C(c2ccc(OCCCO)cc2)O[C@@H]1c1ccccc1 (stereo not given in full)	0.423
C=CCN1C(=O)[C@]2(O[C@H](CCO)[C@@H]([Si](C)(C)c3ccc(OC)cc3)[C@@H]2C)c2cc(N(C=O)c3ccccc3)ccc21	-0.223
Cc1ccc(S(=O)(=O)N2C[C@@H](C(=O)O)[C@H](Sc3ccccc3)C[C@H]2c2ccccc2)cc1	0.731
COC(=O)[C@]1(Cc2ccccc2)N=C(c2ccc(OCCCO)cc2)O[C@@H]1c1ccccc1N=[N+]=[N-]	0.501
C=CC[C@]1(C(N)=O)N=C(c2ccc(OCCCO)cc2)O[C@H]1c1ccccc1	0.555
[N-]=[N+]=Nc1ccccc1[C@H]1OC(c2ccc(OCCCO)cc2)=N[C@@]1(Cc1ccccc1)C(=O)N1CCOCC1	0.267
O=C1NC(=O)C2C1C=CC(C(O)c1ccc(-c3ccccc3)s1)N2Nc1ccc(Cl)cc1Cl (stereo not given)	0.289
NCCCCCNC(=O)[C@H]1C[C@H]2C(=O)N3CCC[C@H]3C(=O)N2[C@H]1c1ccc(O)cc1	0.354
CC(=O)n1cc(C(O)C2C=CC3C(=O)NC(=O)C3N2Nc2ccccn2)c2ccccc21 (stereo not given)	0.109
CO[C@H]1O[C@H](CO)[C@@H](OC(=O)Nc2cccc(F)c2)[C@H](OC(=O)Nc2ccccc2)[C@H]1OC(=O)Nc1ccccc1	0.701
CO[C@H]1O[C@H](CO)[C@@H](OC(=O)Nc2ccccc2-c2ccccc2)[C@H](OC(=O)Nc2ccccc2-c2ccccc2)[C@@H]1OC(=O)Nc1ccccc1-c1ccccc1	0.689
O=C(NCc1ccccc1)[C@@H]1c2ccccc2C(=O)N(C2Cc3ccccc3C2)[C@H]1c1ccc(CO)cc1	0.303
O=C1C2C=CC(C(O)c3ccc(-c4ccccc4)s3)N(Nc3ccccc3)C2C(=O)N1c1ccccc1 (stereo not given)	0.155
Cc1c(NC(=O)/C(C#N)=C/c2cccc([N+](=O)[O-])c2)c(=O)n(-c2ccccc2)n1C	0.233
O=C1C2C=CC(C(O)c3c(F)cccc3Cl)N(Nc3ccccc3F)C2C(=O)N1c1ccccc1 (stereo not given)	0.185
NCCCCCCNC(=O)[C@H]1C[C@H]2C(=O)N[C@@H](Cc3ccccc3)C(=O)N2[C@H]1c1cccc(OCCO)c1	-0.0371
CN(C)CCCC[C@@H]1NC(=O)[C@H]2C[C@@H](C(=O)NCCCCCN)[C@@H](c3cccc(OCCO)c3)N2C1=O	0.456
O=C(NCCN1CCOCC1)[C@@H]1c2ccccc2C(=O)N(Cc2cc(C(F)(F)F)cc(C(F)(F)F)c2)[C@H]1c1ccc(CO)cc1	0.556
COc1ccc([Si](C)(C)[C@@H]2[C@@H](CC(=O)N3Cc4ccccc4C[C@H]3CO)O[C@]3(C(=O)N(Cc4cccc(N5CCC5=O)c4)c4ccccc43)[C@H]2C)cc1	0.103
